Source: PubChem (National Center for Advancing Translational Sciences (NCATS))
GoLoco inh red – qHTS Assay for Inhibitors of RGS12 GoLoco Motif Activity (Red Fluorophore); Gai1:RGS12 GoLoco peptide FP, rhodamine, 10 min; Potency, µM (highest dose often 61.6 µM), usual class: inhibitors; Guanine nucleotide-binding protein G(i) subunit alpha-1 (Homo sapiens), P63096; hit rate 0.44% among 230,000; AID 880, 2007; active means well fitted inhibition curve with a large enough effect, not every such curve was filed as active; inactive means no such curve, though single readings can be large or run the other way; further: nearly all actives have a fitted effect of over 30% in size
KDM4E inh – qHTS Assay for Inhibitors of Human Jumonji Domain Containing 2E (JMJD2E) | Lysine-specific demethylase 4E (Homo sapiens), B2RXH2 | JMJD2E catalytic domain, FDH-coupled NADH fluorescence (FDH is formaldehyde dehydrogenase) | Potency, µM (top dose mostly 57.1 µM), usual class: inhibitors | hit rate 1.6% among 230,000 | AID 2147, 2009; active means well fitted inhibition curve with a large enough effect, not every such curve was filed as active; inconclusive means small, poorly fitted or top-dose-only effect, or another doubt; inactive means no such curve, though single readings can be large or run the other way; further: nearly all actives have a fitted effect of over 50% in size
Target sequence (B2RXH2 1-337 limits assumed): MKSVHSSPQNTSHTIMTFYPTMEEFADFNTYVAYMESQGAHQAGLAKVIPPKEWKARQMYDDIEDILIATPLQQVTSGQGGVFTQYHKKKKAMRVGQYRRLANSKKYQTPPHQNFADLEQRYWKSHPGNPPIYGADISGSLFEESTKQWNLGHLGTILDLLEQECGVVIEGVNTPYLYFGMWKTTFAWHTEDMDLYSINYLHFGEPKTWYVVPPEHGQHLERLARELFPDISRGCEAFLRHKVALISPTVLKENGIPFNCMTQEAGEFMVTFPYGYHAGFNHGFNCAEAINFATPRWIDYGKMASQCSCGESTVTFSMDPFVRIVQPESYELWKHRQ
FBPA coupling cs – qHTS Assay for Inhibitors of Fructose-1,6-bisphosphate Aldolase from Giardia Lamblia: Coupling assay counterscreen; coupling enzyme system counterscreen, AmpLite Red fluorescence; activity change, negative = inhibition, % at 58.2 µM, hits read low; hit rate 0.67% among 290,000; in the data active means activity change below about -30%
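Final compound at 57.5 uM, incubated 10 min at RT with coupling enzyme reagent (glyceraldehyde-3-phosphate), then 20 min with substrate and AmpLite Red detection. Fluorescence read at 525/598 nm; tests interference with the coupling assay, not aldolase inhibition.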
VDR inhibitor – Inhibitors of the vitamin D receptor (VDR): qHTS; VDR-SRC2-3 peptide fluorescence polarization, 2 h; Potency, µM, usual class: inhibitors; hit rate 0.93% among 400,000; AID 504847, 2011
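Inhibition of the VDR/SRC2-3 peptide interaction is quantified by fluorescence polarization. Compounds (23 nl, pintool) incubate with the reagents for 2 hours at ambient room temperature.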
HttQ103 aggreg – qHTS Multiplex Assay to Identify Dual Action Probes in a Cell Model of Huntington: Aggregate Formation (GFP). AID 1688, 2009. hit rate 1.1% among 220,000. Potency, µM (series often up to 46.1 µM), actives largely listed as inhibitors. PC12 HttQ103-GFP aggregates, Acumen cytometry, 40 h; further: nearly all actives have a fitted effect of over 60% in size
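PC12 cells stably carrying ecdysone-inducible HTT exon 1 Q103–GFP were induced with tebufenozide (100 nM final) and treated with library compounds in titration. GFP aggregates in lysates were counted by laser scanning cytometry.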
HTT cytoprotect – qHTS Multiplex Assay to Identify Dual Action Probes in a Cell Model of Huntington: Cytoprotection (ATP). hit rate 0.14% among 230,000. PC12 HTT-Q103 induced, cytoprotection, ATP luminescence, 40 h. Potency, µM (doses to about 56.4 µM), hits mostly activators. AID 1471, 2008; further: nearly all actives have a fitted effect of over 45% in size
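Rat PC12, Q103 Htt exon1-GFP fusion, ecdysone promoter; tebufenozide inducer 100 nM final; compound titration; qHTS, 1500 cells/well; ATPlite luminescent read.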
A number is an active result; n = inactive; u = inconclusive; x = not tested or not shown; ! = not active in a repeat; [ ] = another dose, or the depositor's remark. Rows were chosen to be rich in hits. Some 2.3% of all compounds tested hit in one or more screens of this group. Unless noted, the call rests on the fitted dose curve; in most records, active means well fitted curve in the direction sought with a large enough effect; inconclusive means small, poorly fitted or top-dose-only effect, or another doubt; inactive means no such curve, though single readings can be large; an effect the other way counts as inactive or inconclusive.

SMILES | GoLoco inh red | KDM4E inh | FBPA coupling cs | VDR inhibitor | HttQ103 aggreg | HTT cytoprotect
COc1ccc(C2NC(=O)N(C)C3=C2C(=O)N(c2ccccc2)C3)cc1 (centres undefined) | x | x | x | n | x | x
COc1ccc(-c2nnc3n2N=C(C)CS3)cc1 | n | n | n | n | n | n
CC[n+]1ccc(C[n+]2ccccc2)c2ccccc21 | 17.8µM | u | -31.8 | n | n | n[10 µM]
Cc1cc(/C=N/Nc2ccc([N+](=O)[O-])cn2)c(C)n1-c1ccccc1 | n | n | n | n | u | n
Cc1[nH]c2ccccc2c1[C@H]1[C@@H](CC#N)C1(C)C | n | n | -46 | n | n | n[10 µM]
COCc1nnc(NS(=O)(=O)c2ccc(Cl)cc2)s1 | x | x | n | n | x | x
COc1ccc(Nc2ncnc3ccccc23)cc1 | n | n | n | n | 11µM | n
COC1=CC(=O)C(O)=C(CCCCCCC/C=C/CCCCCCCC2=C(O)C(=O)C=C(OC)C2=O)C1=O | x | x | x | 44.7µM | x | x
CC1=C(C(=O)Nc2ccc(C)cc2C)C(c2ccccc2F)n2nc(SCC(=O)c3ccc(C)cc3)nc2N1 (centres undefined) | x | x | x | n | x | x
Cc1nnc(NC(=O)c2c(-c3ccccc3)noc2C)s1 | n | n | n | n | n | n
Cc1ccc(NC(=O)CCS(=O)(=O)c2ccc(Br)cc2)nc1 | n | u | n | 50µM | n | n[10 µM]
CCOC(=O)c1c(C)oc2c1c(/C=N/c1ccccn1)c(O)c1ccccc12 | x | x | x | n | x | x
CCC(C)NC(=S)N1CCN(C(c2ccccc2)c2ccccc2)CC1 (centres undefined) | n | n | n | n | n | n[10 µM]
O=C(CN1CCOCC1)NCc1ccccc1 | n | n | n | n | 0.32µM | n
Cn1c(NNC(=O)c2cccc3ccccc23)cc(=O)n(C)c1=O | n | n | n | n | n[9.22 µM] | n[10 µM]
Cc1ccc(S(=O)(=O)c2ccc([N+](=O)[O-])o2)cc1 | x | x | x | 45µM | x | x
CC(C)CCCC(C)C1CCC2C3CC[C@H]4CC(=O)CC[C@@]4(C)C3CC[C@@]12C (some centres undefined) | n | n | n | n | x | x
O=C(Nc1c(C(=O)Nc2ccc(F)cc2)oc2ccccc12)c1ccccc1F | x | x | x | n | x | x
O=C1C(C=NCc2ccncc2)=C(O)c2ccccc21 | n | n | n | n | n | n
Cc1nn(S(=O)(=O)c2ccc(C(C)C)cc2)c(C)c1S(=O)(=O)N1CCCCC1 | x | x | x | n | x | x
COc1ccc([C@H]2CC(=O)C=C(c3cccc(C(C)C)c3)C2)cc1 | x | x | x | n | x | x
CC(=O)c1ccc(NC(=O)CC2Oc3ccc(C)cc3NC2=O)cc1 (centres undefined) | x | x | x | n | x | x
CCCCN(CC)CCNC(=O)CCC(=O)Nc1ccc2nc(N3CCN(C)CC3)cc(C)c2c1 | n | u | -34 | n | n | x
O=C(Cc1ccccc1)NNc1ccc2ccccc2c1 | n | 25µM | n | n | u | n[10 µM]
Nc1nc(NCC2CCC(CNS(=O)(=O)c3cccc4ccccc34)CC2)nc2ccccc12 (centres undefined) | n | x | n | n | x | n
SMILES | GoLoco inh red | KDM4E inh | FBPA coupling cs | VDR inhibitor | HttQ103 aggreg | HTT cytoprotect
COC/C=C/C1=CC2=CC(=O)C(C)(OC(=O)c3cnc4ccccc4n3)C(=O)C2=CN1CCCCO (centres undefined) | n[14.2 µM] | 8.9µM! | -32! | n | n[9.22 µM] | n[10 µM]
CCOC(=O)CSc1[nH]c2cc(OC)ccc2c1[N+](=O)[O-] | n | n | n | u | n[9.22 µM] | n[10 µM]
CC1=NN(c2ccc(C(=O)O)c(N)c2)C(=O)C1 | n | u | -37 | n | n | n
Cn1c(N)c(C(=O)COC(=O)c2cc(-c3ccco3)nc3ccccc23)c(=O)n(Cc2ccccc2)c1=O | n | u | n | x | n | 10µM
CCN(CCCc1ccccc1)CCCc1ccccc1 | 28µM! | 8.9µM | n | n | n | n
CN(C(=O)CC1C(=O)NCCN1Cc1ccc(F)c(F)c1)C1CCCCC1 (centres undefined) | x | x | x | n | x | x
CNC(=O)COc1ccc(Nc2nnc(-c3ccc(C)c(S(=O)(=O)NC(C)(C)C)c3)c3ccccc23)cc1 | x | x | x | n | x | x
COc1ccc(CCN2C(=O)CC(N3CCOCC3)C2=O)cc1 (centres undefined) | n | n | n | n | n | 1.26µM
COc1ccc(NCCNc2ccc(OC)cc2)cc1 | n | n | -35.4 | n | n | n
